“And” between values parts separate entries of the source, which are not always exact repeats. Equal entries are not always repeated. In all, about 400,000 compounds went through this assay and about 3,700 (0.93%) were called active. Another 3% or so got no clear call; they are omitted. Calls follow the shape of the dose curve; as a rule, active = well fitted inhibition curve with a large enough effect; inconclusive = small, poorly fitted or top-dose-only effect, or another doubt; inactive = no such curve, though single readings can be large or run the other way. The entries come from a sample that favours actives as a whole.
% is scaled to controls: 0 for no effect and ±100 for the full control effect; potency is read from the fitted curve at half-maximal effect.

Sequence of Vitamin D3 receptor (Homo sapiens) (P11473 whole entry, looked up): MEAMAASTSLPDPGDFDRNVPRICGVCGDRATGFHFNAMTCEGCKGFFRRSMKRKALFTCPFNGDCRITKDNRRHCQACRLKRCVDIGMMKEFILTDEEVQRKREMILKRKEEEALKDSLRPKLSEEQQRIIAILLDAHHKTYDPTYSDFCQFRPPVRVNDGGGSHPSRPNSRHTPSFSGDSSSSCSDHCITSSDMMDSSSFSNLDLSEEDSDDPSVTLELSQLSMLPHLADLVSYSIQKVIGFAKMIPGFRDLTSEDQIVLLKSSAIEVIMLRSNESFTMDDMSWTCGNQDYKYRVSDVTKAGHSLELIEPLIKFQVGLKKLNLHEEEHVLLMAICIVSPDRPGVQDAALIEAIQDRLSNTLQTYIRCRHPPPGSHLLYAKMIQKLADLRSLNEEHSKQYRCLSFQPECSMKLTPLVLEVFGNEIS

The assay concerns the target Vitamin D3 receptor (Homo sapiens) (UniProt P11473). The assay can be described thus: Inhibitors of the vitamin D receptor (VDR): qHTS. As to conditions: VDR-SRC2-3 peptide fluorescence polarization, 2 h; max response, negative = inhibition: hits give low values. A digest of the protocol: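 VDR–SRC2-3 interaction, FP format. Cmpds 23 nl via pintool, brief spin, 2 h ambient incubation.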
Consider `COc1ccc2c(c1)C=C(C(=O)NCc1cc(Br)ccc1OC)CO2`, for which the max response, negative = inhibition was 8.92% (inactive). On the same count and under the same terms, for `O=C(NCCc1ccc(Cl)cc1)c1ccc2c(c1)N(Cc1ccc(F)cc1)C(=O)CS2` the value was -1.91% (inactive); for `CCOC(=O)c1sc(NC(=O)/C=C/c2ccc(C(C)C)cc2)c(C(=O)OCC)c1C`, -21.4% (inactive). Same read-out and setting: the result for `COc1ccccc1NC(=O)[C@H](COCc1ccccc1)NC(=O)OC(C)(C)C` reads 6.86% (inactive). For `O=C(c1csnn1)N1CCC[C@@]2(CCN(c3cccc(-c4ccccc4)c3)C2)C1`, the Potency was 44.7 µM (active).

Consider `O=C(Nc1ccc2nc(SCC(=O)N3CCc4ccccc43)sc2c1)c1ccccc1F`, for which the max response, negative = inhibition is 0.401% (inactive). The same measure, in the same setting: the result for `O=C(c1ccco1)N(Cc1cccs1)c1ccc(O)cc1` reads -6.28% (inactive).

Take `CCCCOc1ccc(C(=O)N2CC(=O)Nc3ccc(Br)cc3C2c2ccc(F)cc2)cc1` (stereo not given): the max response, negative = inhibition is -9.94% (inactive). Regarding `CC(=O)c1ccc(NS(=O)(=O)c2ccc(-c3cc(C)no3)s2)cc1`, the max response, negative = inhibition was -0.0795% (inactive).

For `CCOc1ccc(N(Cc2ccccc2)C(=O)c2nc(S(C)(=O)=O)ncc2Cl)cc1`, the Potency was 12.6 µM (active).

In the case of `COc1cc(/C=C2/C(=O)NN(c3cccc(Cl)c3)C2=O)cc(Br)c1O`, the Potency is 22.4 µM (active). On to `Cc1ccc(-n2cnc3cc(C(=O)NCCC4=CCCCC4)ccc32)cc1Cl`, for which the max response, negative = inhibition was -3.42% (inactive). Turning to `CCOC(=O)c1c(NC(=O)COc2cc(C)ccc2C(C)C)sc(C)c1C`, the Potency is 39.8 µM (active). On to `COc1ccc(NC(=O)CSc2nnc(-c3nnn(-c4ccc(F)cc4)c3C)o2)cc1`, for which the max response, negative = inhibition was 15.3% (inactive).

As for `CC(C)c1ccc(C2C(C#N)=C(N)Oc3c2oc(CO)cc3=O)cc1` (stereo not given), the max response, negative = inhibition was -3.81% (inactive). With `Cc1cc(C(=O)CCl)c(C)n1CC1COc2ccccc2O1` (stereo not given), the Potency was 89.1 µM (active).

Regarding `CC(C)(C)c1ccc(C(=O)NNC(=O)Cc2ccccc2)cc1`, the max response, negative = inhibition was 3.53% (inactive). Same read-out and setting: for `Cc1ccc(OCC(=O)Nc2ccc(OCc3cc(=O)n4c(C)csc4n3)cc2)cc1C` the value was -8.2% (inactive); for `Cc1cc(-c2ccc(C)c(S(=O)(=O)N3c4ccccc4CC3C)c2)on1` (stereo not given), 9.78% (inactive). On to `CCc1ccccc1NC(=O)Cn1c(=O)n(CC2CCC(C(=O)NCCc3ccccc3)CC2)c(=O)c2ccccc21` (stereo not given), for which the max response, negative = inhibition was -18.5% (inactive). `CC(=O)N(C1=C(Cl)C(=O)c2ccccc2C1=O)c1ccc(C(=O)O)cc1`: the Potency was 7.08 µM (active). Consider `COc1cc(/C=C2\SC(=O)NC2=O)ccc1OCc1ccc(Cl)nc1`, for which the max response, negative = inhibition was 3.39% (inactive).

With `Cc1ccc(C)c(NC(=O)CSC2=Nc3ccccc3N=C(c3ccc(F)cc3)C2)c1`, the max response, negative = inhibition was 4.3% (inactive). On to `O=C(O)c1ccccc1/C=N/Nc1ccc(S(=O)(=O)Nc2ccc(Cl)cc2)cc1[N+](=O)[O-]`, for which the max response, negative = inhibition was -16.1% (inactive). Take `CN(C)c1nc(=Nc2cccc(Cl)c2)ss1`: the Potency was 25.1 µM (active). For `Cc1ccc(CS(=O)(=O)CCC(=O)NCc2ccc(F)cc2)cc1`, the max response, negative = inhibition was -16.2% (inactive). For `O=C(Nc1ccccc1Cl)N1CCC(CN2CCCC2)CC1`, the max response, negative = inhibition was 6.62% (inactive). `CCOC(=O)c1c(NC(=O)CSc2nccc(=O)[nH]2)sc(C)c1C`: the max response, negative = inhibition was -12.3% (inactive). On the same count and under the same terms, for `COc1cc(OC)c(C(=O)Nc2ccc(N(C)C)cc2)cc1OC` the value was -2.21% (inactive); for `C[C@]12CC[C@@H]3c4ccc(O)cc4C[C@@H](CCCCCCCCCS(=O)CCCC(F)(F)C(F)(F)F)C3[C@@H]1CC[C@@H]2O` (stereo not given in full), -2.01% (inactive). For `N#Cc1c(N2CCCCC2)nc(N)c2c(N)nc(SCC(=O)O)cc12`, the Potency was 50.1 µM (active). In the case of `COc1ccc(CCNC(=O)CCCCn2c(=O)c3ccccc3n(Cc3ccccc3C)c2=O)cc1OC`, the max response, negative = inhibition was 7.91% (inactive). The same measure, in the same setting: for `COC(=O)c1nc(NC(=O)c2ccccc2)n[nH]1` the value was -20% (inactive); for `O=[N+]([O-])c1ccc(S(=O)(=O)N2CCN(c3nc(-c4ccccc4)nc4ccccc34)CC2)cc1`, -8.98% (inactive). On the same count and under the same terms, for `CC1(C)O[C@@H]2C[C@@H]3[C@H]4C[C@@H](F)C5=CC(=O)C=C[C@]5(C)[C@@]4(F)[C@@H](O)C[C@]3(C)[C@]2(C(=O)CO)O1` the value was 1.68% (inactive).

`Cc1cccc(CS(=O)(=O)c2ncc(Cl)c(C(=O)Nc3ccc(F)cc3)n2)c1`: the Potency was 50.1 µM (active).

Regarding `CCOC(=O)c1c(S(=O)(=O)N2CCCC(C(=O)NCc3cccc(C)c3)C2)c(C)n(C)c1C` (stereo not given), the max response, negative = inhibition is 14.2% (inactive). For `CCOC(=O)c1sc(NC(=O)CSc2nc(C)cc(C(F)(F)F)n2)c(C#N)c1C`, the Potency was 28.2 µM (active). Regarding `CCOc1ccc(-c2n[nH]c3c2C(c2ccccc2OC)N(c2ccc(Br)cc2)C3=O)cc1` (stereo not given), the max response, negative = inhibition was -27% (inactive). As to `Cc1ccc(C)c(Nc2nnc(-c3ccc(C)c(S(=O)(=O)N4CCCCC4)c3)c3ccccc23)c1`, the max response, negative = inhibition is 2.71% (inactive). With `O=c1c(O)c(Br)ccc2c(Br)c(O)c(O)c(O)c12`, the Potency was 7.94 µM (active). In the case of `COc1ccccc1N1CCN(C(CNC(=O)C(=O)NCc2ccc(C)cc2)c2cccnc2)CC1` (stereo not given), the max response, negative = inhibition is 1.11% (inactive). On the same count and under the same terms, for `Clc1cccc(-c2nc3nc4ccccc4nc3n2Cc2ccco2)c1` the value was 4.83% (inactive). Regarding `Cc1nc2ccn(Cc3cccnc3)c(=O)c2cc1C(=O)N1CCN(c2ccccc2F)CC1`, the max response, negative = inhibition is -2.65% (inactive). As to `Cc1nc2cnc(N3CCNCC3)nc2n(CCc2ccccc2)c1=O`, the max response, negative = inhibition was -10.9% (inactive). The same measure, in the same setting: the result for `O=C(O)c1ccc(Nc2nc(-c3ccccc3)c3cc(Br)ccc3n2)cc1` reads -8.21% (inactive).

On to `Cc1ccc(/C=N/NC(=O)CSc2nc3ccccc3o2)cc1`, for which the Potency is 79.4 µM (active).

Consider `CCc1c(C)sc(NC(=O)C2c3ccccc3Oc3ccccc32)c1C(=O)OC(C)C`, for which the max response, negative = inhibition is -13.1% (inactive). Same read-out and setting: for `COc1cccc(-c2n[nH]c3c2C(c2cccc(O)c2)N(C)C3=O)c1` (stereo not given) the value was 9.73% (inactive); for `Cc1ccc(CN2C(=O)SC(Nc3ccccc3)C2=O)cc1` (stereo not given), -7.63% (inactive); for `CCOc1cccc(NC(=O)CSc2ncc(-c3ccc(Cl)cc3)[nH]2)c1`, -19.8% (inactive). With `Cc1oc2ncnc(N3CCOCC3)c2c1C(=O)NCCc1ccccc1`, the max response, negative = inhibition was 9.03% (inactive).

On to `O=C(NNC(=O)c1ccc2ccccc2c1)c1ccc(Cl)cc1`, for which the max response, negative = inhibition was 18.2% (inactive). Regarding `Cc1ccc(-c2ccc(/C=N/NC(=O)CN3CCOCC3)o2)cc1[N+](=O)[O-]`, the Potency was 2.51 µM (active).

Turning to `COc1ccccc1N1CCN(c2ncnc3sc(C)c(-c4ccccc4)c23)CC1`, the max response, negative = inhibition was 9.44% (inactive). For the compound `CCc1nn(CC(=O)Nc2cccc(C)c2C)c(=O)c2cc3sccc3n12`, the max response, negative = inhibition was -8.74% (inactive).

As to `O=C(Cn1c(=O)n(-c2ccc(F)cc2)c(=O)c2sc3ccccc3c21)NC1CCCC1`, the max response, negative = inhibition was 8.11% (inactive). For the compound `O=C(c1ccc2c(=O)n(Cc3ccco3)c(=S)[nH]c2c1)N1CCCC1`, the max response, negative = inhibition is -15.6% (inactive). Still for that read-out and setting: for `COc1ccc(Cl)cc1NC(=O)CSc1nc(-c2cccs2)cc(C(F)(F)F)n1` the value was -17% (inactive). `COc1ccc(CCNC(=O)c2cc3cccc4c3n2CC(C)S4)c(OC)c1OC` (stereo not given): the max response, negative = inhibition is 4.11% (inactive).

Take `COc1ccc(NC(=O)CCCc2nnc3n(CCC(C)C)c(=O)c4sccc4n23)c(OC)c1`: the max response, negative = inhibition is -1.71% (inactive). Still for that read-out and setting: the result for `Cc1ccc(C2C=C(c3ccc(Cl)cc3)Nc3nc(NC(=O)CCC(=O)O)nn32)cc1` (stereo not given) reads -1.64% (inactive); that for `CC(=O)Oc1ccc(N(C(C)=O)S(=O)(=O)c2ccc3ccccc3c2)cc1Br`, 7.52% (inactive). With `Cc1cc(NC(=O)c2ccc(-c3ccc(Cl)cc3)o2)cc(-c2nc3ncccc3o2)c1O`, the max response, negative = inhibition is -16% (inactive). Still for that read-out and setting: for `CC1OC(OCC2OC(Oc3c(-c4ccc(O)c(O)c4)oc4cc(O)cc(O)c4c3=O)C(O)C(O)C2O)[C@@H](O)C(O)C1O` (stereo not given in full) the value was -0.0788% (inactive); for `COc1cccc(NC(=O)CSC2=Nc3ccccc3C3=NC(CC(=O)NC4CCCCC4)C(=O)N23)c1` (stereo not given), 1.75% (inactive); for `CCCCNC(=O)c1ccc2c(c1)NC(=O)C(C(C)C)N2` (stereo not given), -3.65% (inactive). Same read-out and setting: for `CSc1sc(C(=O)NC(=O)NCc2cccnc2)c(C)c1-c1ccon1` the value was 1.93% (inactive). Regarding `CC(Nc1ccc(-c2nc(-c3ccco3)no2)cc1[N+](=O)[O-])c1ccccc1` (stereo not given), the max response, negative = inhibition is 0.644% (inactive). As for `COc1cc(NC(=O)c2noc3c2CSc2ccccc2-3)cc(OC)c1OC`, the max response, negative = inhibition was 1.93% (inactive). As to `COc1cccc(N2CCN(S(=O)(=O)c3ccc4c(c3)CCCN4C(C)=O)CC2)c1`, the max response, negative = inhibition was 4.58% (inactive). Same read-out and setting: the result for `C=C(C)C1CC=C(CO)CC1` (stereo not given) reads 1.87% (inactive). Still for that read-out and setting: for `CCOc1ccc(NC(=O)CN(Cc2ccccc2)S(=O)(=O)c2ccc(Cl)cc2)cc1` the value was 3.79% (inactive); for `Cc1ccccc1NC(=O)CCOc1ccccc1`, -6.86% (inactive) and -22.6% (inactive). Take `CCOC(=O)c1c(S(=O)(=O)N2CCCC(C(=O)NCc3ccc(F)cc3)C2)c(C)n(CC)c1C` (stereo not given): the max response, negative = inhibition is 12% (inactive). On to `CC1CCCN(C(=O)c2cc(-c3ccco3)nc3ccccc23)C1` (stereo not given), for which the Potency is 35.5 µM (active).

Turning to `COc1cccc(NCCC(=O)c2cccc([N+](=O)[O-])c2)c1`, the Potency is 79.4 µM (active).

Regarding `O=c1[nH]c(/C=C/c2cccc(Br)c2)nc2ccccc12`, the max response, negative = inhibition is -10.9% (inactive). The same measure, in the same setting: the result for `COc1ccccc1CNC(=O)CCCCn1c(=O)c2ccccc2n(CC(=O)Nc2cc(Cl)ccc2C)c1=O` reads -8.69% (inactive). On the same count and under the same terms, the result for `Cc1cccn2c(=O)c3cc(C(=O)NC4CCCCC4)sc3nc12` reads 8.23% (inactive).

Consider `COc1ccc(NC(=O)CSc2nc3ncccc3[nH]2)c(OC)c1`, for which the max response, negative = inhibition is 22.9% (inactive).

Regarding `Cc1cc(Cl)ccc1OCC(=O)N(Cc1ccc(N(C)C)cc1)C1CCS(=O)(=O)C1` (stereo not given), the max response, negative = inhibition is 9.26% (inactive). Same read-out and setting: the result for `CCOc1ccc(S(=O)(=O)NCCC(=O)NCC2CCCO2)cc1` (stereo not given) reads -3.32% (inactive); that for `CC(Sc1nnnn1C)C(=O)NC(=O)NC1CCCCC1` (stereo not given), 15% (inactive). On to `COc1cc(C(=S)NCc2ccccc2)cc(Br)c1O`, for which the Potency is 50.1 µM (active). For `O=C(Oc1ccccc1C(=S)N1CCCCC1)c1cc([N+](=O)[O-])cc([N+](=O)[O-])c1`, the Potency was 89.1 µM (active).

In the case of `Cc1cc(C)c(-c2n[nH]c3c2C(c2ccccc2F)N(CCO)C3=O)c(O)c1` (stereo not given), the max response, negative = inhibition is 7.23% (inactive). Turning to `CC(C)(C)OC(=O)C1=C(CO)CS[C@@H]2[C@H](NC(=O)Cc3ccccc3)C(=O)N12`, the max response, negative = inhibition is -17.3% (inactive). On the same count and under the same terms, for `CC(NC(=O)c1cc2c(=O)n3ccccc3nc2n(C(C)C)c1=N)c1ccccc1` (stereo not given) the value was -2.71% (inactive); for `CCOc1ccc(N(C)S(=O)(=O)c2cc(-c3cnc(C)o3)ccc2OC)cc1`, -2.82% (inactive).
